In PubChem BioAssay (NCI):
Several values for one entry are separate records, joined by “and”; a condition that tells them apart may be missing. Equal values may be shown once. Compounds without any hit were thinned out: in the full panel of roughly 83,000, 20% have a hit.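 Method: cells in 96-well plates; compound added at one concentration; 48 h incubation; percent growth measured; values under 10 scored active.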 Activity calls are given as the source filed them.

Assays:
Test in all cases: NCI-60 one-dose screen, 48 h (100 = growth as untreated, 0 = no growth, -100 = all killed)
Settings in all cases: 10 µM unless noted
DU-145 prostate = system: DU-145 prostate
K-562 leukemia = system: K-562 leukemia
MALME-3M melanoma = system: MALME-3M melanoma
MDA-MB-231 breast = system: MDA-MB-231 breast
RXF 393 renal = system: RXF 393 renal
SF-268 CNS = system: SF-268 CNS
SF-295 CNS = system: SF-295 CNS
SF-539 CNS = system: SF-539 CNS
UACC-257 melanoma = system: UACC-257 melanoma
M14 melanoma = system: M14 melanoma

SMILES	growth (DU-145 prostate)	growth (K-562 leukemia)	growth (MALME-3M melanoma)	growth (MDA-MB-231 breast)	growth (RXF 393 renal)	growth (SF-268 CNS)	growth (SF-295 CNS)	growth (SF-539 CNS)	growth (UACC-257 melanoma)	growth (M14 melanoma)
COc1ccc(-c2c3c(cn2Cc2cccc(OC)c2)-c2oncc2CCC3)cc1	101% (inactive)	85.6% (inactive)	95.6% (inactive)	101% (inactive)	111% (inactive)	99.5% (inactive)	97% (inactive)	97.8% (inactive)	96.6% (inactive)	91.6% (inactive)
Fc1cc(F)cc(NNC(=S)c2ccccc2)c1	58% (inactive)	29.4% (inactive)	85.3% (inactive)	66.5% (inactive)	-11% (active)	55% (inactive)	52.5% (inactive)	66.6% (inactive)	73.8% (inactive)	30.2% (inactive)
NS(=O)(=O)c1cccc(Nc2nc(SCC(=O)c3ccc(Cl)cc3)nc3c2CCC3)c1	97.6% (inactive)	90.2% (inactive)	96.4% (inactive)	92.5% (inactive)	82.2% (inactive)	82.8% (inactive)	93.1% (inactive)	88.3% (inactive)	104% (inactive)	101% (inactive)
Cc1ccc(C(=O)CSc2nnc(-c3ccc(-c4ccc(Cl)cc4)nc3C)o2)cc1	115% (inactive)	101% (inactive)	96.1% (inactive)	92.6% (inactive)	119% (inactive)	105% (inactive)	92.5% (inactive)	97.6% (inactive)	118% (inactive)	98.2% (inactive)
C=C(C)[C@@H]1CC[C@]2(C(=O)N3CCN(C)CC3)CC[C@]3(C)[C@H](CC[C@@H]4[C@@]5(C)CC[C@H](OP(=O)(OCC)OCC)C(C)(C)[C@@H]5CC[C@]43C)[C@@H]12	101% (inactive)	29.6% (inactive)	106% (inactive)	83.6% (inactive)	59.5% (inactive)	87.3% (inactive)	89.4% (inactive)	84.8% (inactive)	82.9% (inactive)	102% (inactive)
O=C(CCCCCCN1CC(=O)N2[C@@H](c3ccccc3Br)c3[nH]c4ccccc4c3C[C@H]2C1=O)NO	62.7% (inactive)	22.6% (inactive)	14.4% (inactive)	50% (inactive)	43.1% (inactive)	79.6% (inactive)	55.3% (inactive)	51% (inactive)	39.9% (inactive)	42.1% (inactive)
Cc1cc(=O)oc2cc(OCCCOc3ccc(/C=C/C(=O)Nc4ccc(Br)cc4)cc3)ccc12	67.1% (inactive)	78.4% (inactive)	40.4% (inactive)	70.5% (inactive)	57.8% (inactive)	67.8% (inactive)	95.1% (inactive)	87.9% (inactive)	91.4% (inactive)	84% (inactive)
CC(=O)Nc1cc(N2CCOCC2)c2nc(NC(=O)c3[nH]c(C)c(Cl)c3Cl)sc2c1	58.1% (inactive)	81.4% (inactive)	54.7% (inactive)	62.2% (inactive)	19.2% (inactive)	93.9% (inactive)	50.8% (inactive)	48.7% (inactive)	84.8% (inactive)	72.1% (inactive)
C#Cc1nc(C(=O)NCCCCCCC(=O)NO)cs1	-51.1% (active)	5.86% (active)	-61% (active)	-71.8% (active)	-78.7% (active)	2.01% (active)	-2.7% (active)	-80.1% (active)	23% (inactive)	16.6% (inactive)
Cc1ccc(-c2nc(SCC(=O)c3ccccc3)nc(Nc3ccc(S(N)(=O)=O)cc3)c2C#N)cc1	60.7% (inactive)	70.1% (inactive)	33.6% (inactive)	33% (inactive)	51.7% (inactive)	76.7% (inactive)	36.7% (inactive)	18.3% (inactive)	97.4% (inactive)	36.7% (inactive)
N#Cc1c(-c2ccc(Br)cc2)cc(-c2c[nH]c3ccccc23)nc1N	70% (inactive)	18.6% (inactive)	73.9% (inactive)	46% (inactive)	25.9% (inactive)	56.9% (inactive)	52.4% (inactive)	43% (inactive)	94.4% (inactive)	44.6% (inactive)
C#CCOc1ccccc1/C=N/Nc1nc(-c2ccc(Cl)cc2)cs1	104% (inactive)	86.2% (inactive)	97.2% (inactive)	86.4% (inactive)	102% (inactive)	98.9% (inactive)	109% (inactive)	89.5% (inactive)	102% (inactive)	94% (inactive)
CCCCCCN1C=C/C(=C\C(=O)n2ccc3ccccc32)c2ccccc21	74% (inactive)	31.8% (inactive)	70.6% (inactive)	73% (inactive)	74.3% (inactive)	80.9% (inactive)	34.4% (inactive)	87% (inactive)	71.6% (inactive)	78.5% (inactive)
CCCCCCCCCC(=O)NC(C)(C)C(=O)N1CCC[C@H]1C(=O)N[C@@H](CC(C)C)C(=O)N[C@@](C)(CC)C(=O)N[C@@H](CCC(N)=O)C(=O)N[C@H](CCC(N)=O)C(=O)NC(C)(C)C(=O)NC(C)(C)C(=O)N[C@@H](CCC(N)=O)C(=O)N[C@H](CC(C)C)C(=O)N[C@H](CO)CC(C)C	-97.6% (active) and -52.1% (active)	-81.3% (active) and 23% (inactive)	-91.4% (active) and -84.4% (active)	-92.8% (active) and -95.8% (active)	-92.3% (active) and -46.4% (active)	-68.6% (active) and -46.2% (active)	-92.1% (active) and -84.6% (active)	-97.7% (active) and -99% (active)	-95% (active) and -74% (active)	-77.5% (active) and -65.7% (active)
CN1CCN(Cc2ccc(NC(=O)c3cncc(C#Cc4cnc5ccc(OCCCS(C)(=O)=O)nn45)c3)cc2C(F)(F)F)CC1	1.01% (active)	5.44% (active)	-80.5% (active)	-20.7% (active)	-79.6% (active)	-45.8% (active)	0.237% (active)	-68.4% (active)	-27.6% (active)	-78.9% (active)
O=c1nc(Nc2ccc([N+](=O)[O-])cc2O)sc2ccccc12	25.1% (inactive)	12.9% (inactive)	30.7% (inactive)	51.8% (inactive)	7.31% (active)	59.4% (inactive)	-34.2% (active)	-36.5% (active)	65% (inactive)	17.5% (inactive)
O=C1C(SCc2ccccc2)=C(Cl)CN1c1ccc(Cl)cc1	49.5% (inactive)	52.9% (inactive)	103% (inactive)	101% (inactive)	107% (inactive)	108% (inactive)	102% (inactive)	97.9% (inactive)	97.2% (inactive)	78% (inactive)
CC1CCN(CC(=O)Nn2c(COc3ccccc3)nc3ccccc3c2=O)CC1	101% (inactive)	32.2% (inactive)	79.5% (inactive)	78.4% (inactive)	94.2% (inactive)	99.4% (inactive)	96.9% (inactive)	88.6% (inactive)	95.4% (inactive)	78.9% (inactive)
Brc1ccc2[nH]cc(-c3nn4cc(-c5nccs5)nc4s3)c2c1	20.8% (inactive)	13.1% (inactive)	-7.45% (active)	-13.5% (active)	-46.4% (active)	31.7% (inactive)	37.1% (inactive)	29.7% (inactive)	56.8% (inactive)	13.3% (inactive)
NCCNC(=O)c1cccc(COc2ccccc2NC(=O)c2cc(Cl)c(Cl)[nH]2)c1	92.6% (inactive)	5.92% (active)	100% (inactive)	106% (inactive)	93.5% (inactive)	90.2% (inactive)	105% (inactive)	97.6% (inactive)	98.9% (inactive)	101% (inactive)
COc1ccc2c(c1)c(/C=N/Nc1ccnc3cc(Cl)ccc13)cn2C	-93.3% (active)	-48.1% (active)	-77.2% (active)	-82.8% (active)	-81.1% (active)	-67.1% (active)	-84.4% (active)	-82.9% (active)	-84.2% (active)	-72% (active)
COc1cccc(N2CCN(C3=C(Cl)C(=O)c4ncccc4C3=O)CC2)c1	59.2% (inactive)	7.16% (active)	61.6% (inactive)	85.1% (inactive)	64.5% (inactive)	84.1% (inactive)	110% (inactive)	93.8% (inactive)	70.2% (inactive)	81.7% (inactive)
Cc1ccc([C@H]2c3[nH]c4ccccc4c3C[C@H]3C(=O)N(CCCCCCC(=O)NO)CC(=O)N23)s1	71.5% (inactive)	35.8% (inactive)	22.9% (inactive)	72.2% (inactive)	59.7% (inactive)	88.5% (inactive)	78.1% (inactive)	58% (inactive)	53.5% (inactive)	63.5% (inactive)
O=C1/C(=C/c2cc(F)cc(F)c2)Cc2cc3c(cc21)OCO3	54.4% (inactive)	18.4% (inactive)	37.9% (inactive)	40.5% (inactive)	29% (inactive)	64.7% (inactive)	35.6% (inactive)	33.1% (inactive)	73.6% (inactive)	20.2% (inactive)
Cc1ccc2c(n1)C(=O)C(Cl)=C(Nc1ccc(C(F)(F)F)cc1)C2=O	105% (inactive)	7.13% (active)	-49.6% (active)	76.4% (inactive)	-15.7% (active)	97.7% (inactive)	112% (inactive)	101% (inactive)	35.6% (inactive)	28.6% (inactive)
NS(=O)(=O)c1ccc(Nc2nc(N/N=C/c3ccc4c(c3)OCO4)nc(Nc3ccccc3)n2)cc1	41% (inactive)	33.2% (inactive)	58.6% (inactive)	59.6% (inactive)	22.4% (inactive)	42.6% (inactive)	64.5% (inactive)	16.7% (inactive)	84.6% (inactive)	38.7% (inactive)
